Bioassay records deposited in PubChem by National Center for Advancing Translational Sciences (NCATS).
Giardia killer – kills Giardia lamblia; Giardia lamblia trophozoite viability; activity change, % at 7.66 µM, hits read low; 340,000 compounds, 0.15% hits; AID 540267; in the data active = activity change below about -80%; inconclusive = between about -30% and that limit;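 note: parasites exposed to compound for two days anaerobically before the ATP read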
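Trophozoite viability was measured as ATP-dependent luminescence, read 15-30 min after reagent addition. Before that, parasites at 100 cells/well were exposed to compounds for 48 h, anaerobically, at 37 deg C.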
IL1B secr inh – blocks inflammasome-driven IL-1 beta release. THP-1 LPS/ATP IL-1B secretion, AlphaLISA, 16 h; active compounds read low. activity change, % at 57.5 µM. 360,000 compounds, 4.7% hits. AID 743279; in the data active = activity change below about -50%; inconclusive = mostly about -30% to -49%
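Secreted IL-1B measured by AlphaLISA bead assay after 16 h compound exposure of THP-1 cells; compounds (final up to 57.5 uM) added 1 h before LPS (250 ng/mL) and ATP (1.25 mM) stimulation; lower signal means less secretion.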
TGFb inhibitor – blocks TGF-b signaling; HepG2 CAGA-GFP TGF-b/SMAD3 reporter, GFP fluorescence, 18 h; TGF-beta stimulated, 500 pg/mL final; Potency, µM (titrated, usually from 46.1 µM), actives largely listed as inhibitors; 410,000 compounds, 1.2% hits; AID 588855; note: nearly all actives have a fitted effect of over 65% in size
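HEPG2 CAGA-GFP, 1000 cells/well; 2 h settle, 37 C; cpd via pin tool; TGF-b 500 pg/mL final; 18 h, 37 C; GFP imaging ex488/em500-530; %Activity normalised to -TGF-b and +DMSO controls; CRC fit, curve class.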
HepG2 viability – kills HepG2 cells in TGF-b inhibitor counter-screen | HepG2 CAGA-GFP viability, ATP luminescence, 18 h | Potency, µM (top dose mostly 46.1 µM), most hits filed as cytotoxic | 410,000 compounds, 0.76% hits
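CellTiter-Glo luminescence gave cytotoxicity after 18 hours at 37 degrees C. The cells were HepG2 CAGA-GFP in 1% FBS DMEM, stimulated with 500 pg/mL TGF-beta after compound addition. %Activity was normalised to no-cell wells (complete cell-killing) and DMSO (no toxicity), and curves were fitted and classified.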
HT1080NT lethal – kills 2HG-producing HT-1080-NT fibrosarcoma cells. HT-1080-NT fibrosarcoma viability, CellTiter-Glo ATP luminescence, 48 h. Potency, µM (doses to about 46.1 µM), hits mostly cytotoxic. 360,000 compounds, 1.6% hits. AID 686970;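 note: NT is the 2HG producing partner of a matched IDH1 knockdown line; nearly all actives have a fitted effect of over 55% in size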
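Read-out is CellTiter-Glo luminescence after 10 minutes at room temperature, following 48 hours' compound treatment of HT-1080-NT cells (750 cells/well, RPMI, 5% FBS, 37 degrees C).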
HT1080 IDH1KD tx – kills HT-1080 cells with IDH1 knockdown; HT-1080 IDH1 knockdown viability, ATP luminescence, 48 h; Potency, µM (series often up to 46.1 µM), most hits filed as cytotoxic; 360,000 compounds, 2% hits; AID 686971
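Assay cells: HT-1080 with IDH1 knockdown, 750 per well, RPMI/5% FBS. Exposure: 48 h at 37 °C following 2 h pre-incubation. Read: CellTiter-Glo luminescence; fitted concentration-response, curve class assigned.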
Numbers stand for hits; - = inactive; ? = inconclusive; . = not tested or not shown; [ ] = remark or other dose. In the library only some 6.5% were active in any assay of this set; here they are far more common. Unless noted, calls come from the whole dose curve; as a rule, active = well fitted curve in the direction sought with a large enough effect; inconclusive = small, poorly fitted or top-dose-only effect, or another doubt; inactive = no such curve, though single readings can be large; an effect the other way counts as inactive or inconclusive.

SMILES	Giardia killer	IL1B secr inh	TGFb inhibitor	HepG2 viability	HT1080NT lethal	HT1080 IDH1KD tx
Cn1c(/C=C/c2ccc(Br)cc2)c([N+](=O)[O-])c(=O)n(C)c1=O	-	-103	?	-	?	13µM
CN(C)c1ccc(N/C=C/C(=O)c2ccccc2)cc1	-	-	-	-	8.9µM	?
Fc1ccc(-c2nn(-c3ccccc3)cc2CNCc2ccccc2)cc1	-	-90.1	?	-	20.6µM	23.1µM
O=C(CCc1nnc(CCc2ccccc2)o1)N1CCCCC1CCn1cccn1 (stereo not drawn)	-	-	-	-	-	-
C=C1CC(COc2ccc3c(C)c(Cl)c(=O)oc3c2)(c2ccccc2)OC1=O (stereo not drawn)	-	-99.9	?	-	16.4µM	6.51µM
Cc1ccc(-c2cnc(SCC(=O)N3CCCc4ccccc43)n2C)cc1	-	-50.1	?	-	-	-
COc1ccc([N+](=O)[O-])cc1N1C(=O)c2cccnc2C1=O	-	-	-	-	-	-
Cc1nc2cc(C(=O)N3c4ccccc4CC3C)ccc2s1 (stereo not drawn)	-	-	-	-	12µM	13µM
COc1ccc(C(=O)CCNc2ccc3c(c2)OCCO3)cc1	-	-53	-	-	-	-
O=C(CC1Nc2cccc3cccc(c23)NC1=O)Nc1ccccc1 (stereo not drawn)	-	-63	-	-	-	-
Cc1cc(S(=O)(=O)NC2CCN(Cc3ccccc3)CC2)c(C)cc1Cl	-	-96	?	-	?	21µM
O=C(NCc1ccco1)c1ccc2c(c1)N(Cc1ccccc1)C(=O)CS2	-	-	-	-	-	-
CN(C)CCCNc1ncnc2sc(-c3ccccc3)cc12	-	-76	?	-	-	-
Cc1[nH]n(-c2ccccc2)c(=O)c1C(c1cc(Cl)ccc1O)c1c(C)[nH]n(-c2ccccc2)c1=O	.	.	7.9µM	-	.	.
CCc1nc2c(OCc3ccc(Cl)cc3Cl)cccn2c1N(C)C(=O)CC(C)C	.	-52.7	?	11.2µM	25.9µM	?
C=CCn1c(=N)c(C(=O)NCCCOC)cc2c(=O)n3cccc(C)c3nc21	-	-	-	-	-	-
O=C1c2ccccc2C(=O)c2c(/C=C/N3CCCCC3)ccnc21	-	-107.1	?	3.55µM	-	23.1µM
CCCCOc1ccc(C(=O)CCN2CCCCC2)cc1	-	-	?	-	?	18µM
CC(=O)c1cccc(NC(=O)CCc2c(C)nc3c(c(C)nn3-c3ccccc3)c2C)c1	.	.	-	-	.	.
CCCN1CCN(c2nnc(-n3cccc3C(=O)Nc3ccccc3C(F)(F)F)s2)CC1	.	.	?	-	.	.
CCOc1ccc(S(=O)(=O)Nc2cccc(Cl)c2)cc1	-	-	-	-	?	-[9.24 µM]
CC(NS(=O)(=O)c1ccc(Br)cc1)C(=O)Nc1nc2ccccc2[nH]1 (stereo not drawn)	-	-	-	-	-	-
Cc1ccc(S(=O)(=O)CCC(=O)Nc2nnc(-c3ccc(F)cc3)o2)cc1	-	-59	-	-	-	-
O=C(c1ccccc1)C1C(c2ccccc2)C1[N+](=O)[O-] (stereo not drawn)	-	-56.1	-	-	-	-
CN1CCN(C(=O)c2cc(COc3ccc(F)cc3Cl)on2)CC1c1ccccc1 (stereo not drawn)	-	-87.7	?	-	-	?
Cc1cc(F)cc(-c2cc(C(=O)NCc3ccco3)[nH]n2)c1	.	?	-	-	-	-
O=C1CCCN1c1ncc(S(=O)(=O)c2ccc([N+](=O)[O-])cc2)s1	-	-	?	-	-	-
N#Cc1cccnc1N1CCN(C(=O)c2cccc3c2C(=O)c2ccc(-c4ccc(Cl)c(C(F)(F)F)c4)cc2S3(=O)=O)CC1	-	-	-	-	-	-
Cc1cc(N(C)Cc2ccccc2)nc(-c2ccccc2)n1	-	-	-	-	-	?
